Screens (PubChem BioAssay)
Most compounds without a hit are left out; they make up all but 7.9% or so of the library.
SW480 rerep: A quantitative high throughput screen for small molecules that induce DNA re-replication in SW480 colon adenocarcinoma cells | SW480 DNA re-replication, Hoechst DNA content imaging, 48 h | Potency, µM (series often up to 46.1 µM), without a hit: top-dose re-replication activation, usual class: activators | actives 1.8% (n = 340,000) | AID 624297, 2012; further: % of control where 0% means no effect; nearly all actives have a fitted effect of over 55% in size
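Image-based read-out: total Hoechst fluorescence of nuclei (405 nm excitation, 500-530 nm emission), with hits raising the fraction of high-intensity nuclei. SW480 colon cells incubated 48 hr with compounds at 37 C.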
MCF10A rerep: A quantitative high throughput screen for small molecules that induce DNA re-replication in MCF 10a normal breast cells. MCF 10A DNA re-replication, Hoechst nuclear intensity, 48 h. Potency, µM (series often up to 46.1 µM), for the others: at the highest dose activity, positive = re-replication, hits mostly activators. actives 2.9% (n = 350,000). AID 624296, 2012; further: % of control where 0% means no effect; nearly all actives have a fitted effect of over 50% in size
KB-3-1 tox: qHTS assay for MDR1-selective chemotherapeutics: Primary screen using the parental adenocarcinoma cell KB-3-1; Potency, µM (doses to about 46.1 µM), hits mostly cytotoxic; KB-3-1 viability, CellTiter-Glo ATP luminescence, 72 h; actives 1.4% (n = 400,000); further: on the % scale 0 is the no-effect control and ±100 the full control effect; nearly all actives have a fitted effect of over 60% in size
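Luminescent ATP read-out (CellTiter-Glo) measures survival of drug-naive KB-3-1 cells after 72 h compound exposure at 37 °C. Titration series was screened from lowest to highest concentration, with DMSO vehicle plates as background controls.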
HT1080 IDH1KD tx: qHTS for induction of synthetic lethality in tumor cells producing 2HG: qHTS for the HT-1080-IDH1KD cell line; HT-1080 IDH1 knockdown viability, ATP luminescence, 48 h; Potency, µM (series often up to 46.1 µM), for inactives: top-dose activity, negative = toxicity, hits mostly cytotoxic; actives 2% (n = 360,000); AID 686971, 2013;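 further: 0% = DMSO wells and -100% = cell-free medium wells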
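Using the IDH1-knockdown HT-1080 line run in the same batch and compound series as the NT line, viability after 48 h at 37 °C was determined by CellTiter-Glo luminescence and expressed as % activity.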
HT1080NT lethal: qHTS for induction of synthetic lethality in tumor cells producing 2HG: qHTS for the HT-1080-NT fibrosarcoma cell line | HT-1080-NT fibrosarcoma viability, CellTiter-Glo ATP luminescence, 48 h | Potency, µM (highest dose often 46.1 µM), inactives show top-dose activity, negative = less viability, usual class: cytotoxic | actives 1.6% (n = 360,000) | AID 686970, 2013;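 further: NT is the 2HG producing partner of a matched IDH1 knockdown line; 0% = DMSO-treated cells and -100% = media-only wells without cells; nearly all actives have a fitted effect of over 55% in size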
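Viability by CellTiter-Glo luminescence after 48 h compound exposure at 37C of HT-1080-NT cells (750/well, RPMI, 5% FBS). % activity scaled between DMSO wells and medium-only wells, then curve-fitted and categorized by curve class.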
KB-V1 cytotox: qHTS assay for MDR1-selective chemotherapeutics: Primary screen using the drug-selected MDR subline cells KB-V1. actives 3.4% (n = 400,000). Potency, µM (doses to about 46.1 µM), hits mostly cytotoxic. KB-V1 MDR cells viability, CellTiter-Glo, 72 h; further: on the % scale 0 is the no-effect control and ±100 the full control effect; nearly all actives have a fitted effect of over 60% in size
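KB-V1, DMEM (no phenol red) + 10% FBS; cpd pin-transferred, titration series; 72 h, 37 degrees C; CellTiter-Glo, luminescence. Data normalized, curve-fit.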
Active calls of the source: *; i = inactive; ? = inconclusive; / = no result shown; [ ] = dose if it differs, or a comment. The call rests on the fitted dose curve; in most records, active means well fitted curve in the direction sought with a large enough effect; inconclusive means small, poorly fitted or top-dose-only effect, or another doubt; inactive means no such curve, though single readings can be large; an effect the other way counts as inactive or inconclusive. Potency means the concentration at half of the fitted maximal effect.

SMILES	SW480 rerep	MCF10A rerep	KB-3-1 tox	HT1080 IDH1KD tx	HT1080NT lethal	KB-V1 cytotox
COc1ccc(/C=N/NC(=O)c2ccccc2Cl)cc1CSc1nc2ccccc2s1	5.8µM*	0.82µM*	5.8µM*	?	4.5µM*	7.3µM*
N#CC1C=Cc2c(ccc3ccccc23)N1C(=O)c1ccccc1 (stereo not given)	3.7µM*	1.5µM*	0.46µM*	?	1.8µM*	i
COc1ccc(OC)c(NC(=O)Nc2cnccn2)c1	-23%	2%	i	3%	17%	i
CC1(C)Cc2c(c(=S)nc(-c3ccccc3)n2CCCN2CCOCC2)CO1	0%	15%	i	2%	-2%	i
CC(C)[C@H](NC(=O)[C@@H]1Cc2ccccc2CN1)C(=O)NC1CCCCC1	?	4%	i	1%	-8%	i
CCOc1ccc(C2CC(=O)c3c([nH]c(C(=O)OC)c3C)C2)cc1OC (stereo not given)	13%	13%	i	?	?	?
CCOc1cc(CNc2ccc(CNc3ncn[nH]3)cc2)ccc1OCc1ccccc1	-44%	21%	23µM*	-2%	14%	18µM*
CCOc1ccccc1N1CCN(C(=O)[C@@H]2CCCN2C2=NS(=O)(=O)c3ccccc32)CC1	-22%	-3%	i	9%	6%	i
Cc1ccc2nc(NC(=O)CN3CCN(c4ccccn4)CC3)sc2c1	25%	?	i	4%	7%	i
Cc1cccc(OC(C)C(=O)N(Cc2cccs2)C2CCS(=O)(=O)C2)c1C (stereo not given)	5%	4%	i	-3%	7%	5.8µM*
N=c1c(C(=O)NCc2ccco2)cc2c(=O)n3ccccc3nc2n1C1CCCC1	21µM*	21µM*	i	-14%	1%	?
O=C(Nc1ccc(Br)c2ccccc12)c1ccc2ccccc2c1O	2%	3.3µM*	i	?	?	i
CCCNC(=O)C(Cc1cccc(Br)c1)NC(=O)c1ccc(C#N)cc1 (stereo not given)	-9%	7%	i	-3%	-4%	i
N#Cc1c(C(F)(F)F)cc(-c2ccc(F)cc2)[nH]c1=O	452%	21µM*	i	-13%	-8%	i
O=C(Nc1cccn(Cc2c(Cl)cccc2Cl)c1=O)C1CC1	-140%	-10%	i	-7%	0%	i
Cc1nc(SCc2ccc(Br)cc2)[nH]c(=O)c1C	-5%	7.3µM*	i	?	?	i
CC(=O)C1=C(C)NC(SCC(=O)c2ccc(Cl)c(Cl)c2)=C(C#N)C1c1ccco1 (stereo not given)	12µM*	2%	i	-2%	-26%	?
Cc1cc2oc(C(=O)NCc3ccccc3)cc(=O)c2cc1C	8.2µM*	14%	i	1%	?	i
Cc1ccc(CNC(=O)/C=C/c2ccc(S(=O)(=O)N3CCOCC3)cc2)cc1	0.82µM*	?	i	23%	26%	i
NC(=S)N/N=C/c1ccccc1	3%	3%	i	-1%	6%	i
O=C(Nc1nnc(Cc2ccccc2)s1)C1CCN(C(=O)c2ccco2)CC1	11%	-1%	i	3%	8%	i
Cc1ccccc1/C=N/NC(=O)c1sccc1C	3%	5%	i	-17%	-22%	?
COc1ccc(C(=O)/C=C/C(=O)N(CC(=O)NC2CCCCC2)Cc2ccccc2OC)c(O)c1	3.3µM*	?	?	?	?	15µM*
Cc1ccc(/C=C2\SC(=S)N(CCC(=O)N3CCCCC3)C2=O)cc1	-4%	1%	?	2%	4%	i
